This is part of a sample that, as a whole, favours compounds with a hit. Of some 83,000 tested, about 20% had one in any assay.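 Single-dose data. Exposure time 48 hours. Values below 10 considered active.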 A number with no mark means an inactive call. Activity calls are given as the source filed them.

This assay relates to HL-60(TB) leukemia. As to the kind of experiment: NCI-60 one-dose screen, 48 h (100 = growth as untreated, 0 = no growth, -100 = all killed). The following applies: 10 µM unless noted.
As for `Cc1cc(C)c2c(c1)N1OC(C2)C[C@H]1/C=C/c1ccccc1` (stereo not given in full), the growth is 82.2%. The value for `Nc1ccc(CCCCc2ccccc2)c(Cl)c1` was 78.7%; that for `C=C(C)[C@@H]1CC[C@]2(C(=O)OC)CC[C@]3(C)[C@H](CC[C@@H]4[C@@]5(C)C/C(=C/c6cccc(I)c6)C(=O)C(C)(C)[C@@H]5CC[C@]43C)[C@@H]12` was 97.6%. In the case of `C/C(=N\O)[C@@H]1CC[C@]2(CO)CC[C@]3(C)[C@H](CC[C@@H]4[C@@]5(C)CCCNC(C)(C)[C@@H]5CC[C@]43C)[C@@H]12` it was 95.1%; in that of `Cc1c(C(=O)N[C@@H](Cc2ccccc2)C(=O)C(=O)NCc2ccc(F)cc2)[nH]c2ccccc2c1=O`, 96.8%; in that of `CCCCCN1C=C/C(=C\C(=O)N(C)c2ccc(OC(F)(F)F)cc2)c2ccccc21`, 111%. In the case of `O=C(Cc1ccc(NC(=O)c2cccc(Cl)c2)cc1)NCc1ccccc1` it was -14% (active).

Turning to `COc1ccc(S(=O)(=O)NCCCNc2nccc(-c3c(-c4cccc([N+](=O)[O-])c4)nc4sccn34)n2)cc1`, the growth was 22.9%.

In the case of `CCCCCCC(CC#N)(CCC)CCCC` (stereo not given), the growth was 112%.

On to `CCC1(CC)C(OC)NC(Br)=C(C#N)C1(C#N)C(N)=O` (stereo not given), for which the growth is 93.1%.

Take `CC1=C2[C@@H](CC1)[C@]1(C)O[C@@](C(C)C)(C[C@H]1OC(=O)CO)[C@H]2OC(=O)CCCc1ccccc1`: the growth was 1.28% (active). Turning to `Cc1c(O)c(=O)ccn1-c1nc2ccccc2s1`, the growth was 98.3%. In the case of `Cc1nc(Nc2ccc(NC(=S)Nc3ccccc3)cc2)nc2nc(Nc3ccc(S(=O)(=O)O)cc3)[nH]c(=O)c12` it was 132%; in that of `Cc1cc(C(C)(C)C)cc(C)c1CC1=NCCN1`, 102%; in that of `C=C(C)[C@@H]1CC[C@]2(C=NCCCNCCCCNCCCN)CC[C@]3(C)[C@H](CC[C@@H]4[C@@]5(C)CCCNC(C)(C)[C@@H]5CC[C@]43C)[C@@H]12`, 89.6%.

As for `c1c2c(cc3c1OCO3)Cc1cc3c(cc1Cc1cc4c(cc1C2)OCO4)OCO3`, the growth was 116%.

Take `COc1cc(C2C(C#N)=C(c3c[nH]c4ccccc34)Nc3nc(N)[nH]c(=O)c32)cc(OC)c1OC` (stereo not given): the growth was 42.1%. Consider `O=C1C=CC(=O)c2c1nc1n2CCCC1`, for which the growth was 94.7%. The value for `Nc1ccc(Nc2nccc(-c3ccc4ccccc4c3)n2)cc1` was 21.2%; that for `CCOC(=O)C(=Cc1ccc(-c2ccccc2)cc1)C(=O)OCC` was -10.6% (active).

With `CS(=O)(=O)CCNCc1ccc(-c2ccc3ncnc(Nc4ccc(OCc5cccc(F)c5)c(Cl)c4)c3c2)o1`, the growth is 20.3%. In the case of `CCOC(=O)C#Cc1c(C(=O)OCC)nnn1[C@@H]1O[C@H](COC)[C@@H](OC)[C@H]1OC` it was 47.5%. The value for `C=C(Cl)C(=NC(C)(C)C)Nc1ccccc1C` was 43.3%; that for `COc1cc(C(=O)/C(C)=C/c2c[nH]c3ccccc23)cc(OC)c1OC` was -9.27% (active). The value for `Cl` was 107%; that for `CCOC(=O)c1c(C)oc2ncnc(Nc3ccc(C(=O)NCCc4ccccc4)cc3)c12` was 87.7%; that for `COc1ccc(-c2cc(-c3ccccc3)nc(SCCCCCC(=O)NO)n2)cc1` was -26.2% (active).

In the case of `CCOC(=O)c1c2c(n3ccc(NC(=O)OC(C)(C)C)cc13)C(=O)c1ncccc1C2=O`, the growth was -34.2% (active). The value for `COc1cc(OC)cc(C(=O)Nc2cnc(Nc3ccc(N4CCOCC4)nc3)nc2Oc2ccc(C(F)(F)F)cc2)c1` was 94.7%; that for `c1ccc(CCNc2ncnc3[nH]ncc23)cc1` was 79.6%; that for `COc1cc(-c2cc3cc(O)ccc3oc2=O)cc(OC)c1OC` was 85%. The value for `O=S(=O)(O)c1cc(O)c2c(N=Cc3ccccc3O)c(S(=O)(=O)O)ccc2c1` was 101%; that for `C=C(C)[C@@H]1CC[C@]2(C)[C@H](CC[C@@H]3[C@@H]([C@@](C)(O)CCC=C(C)C)CC[C@]32C)[C@@]1(C)CCC(=O)N1CCN(C)CC1` was -32.3% [100 µM] (active); that for `CCOC(=O)c1cn2ncnc(Oc3ccc(NC(=O)NC4CC4)c(F)c3)c2c1C` was 70.9%. In the case of `O=C(Nc1ccc(Cl)c([N+](=O)[O-])c1)Nc1nc2ccccc2s1` it was 91.3%; in that of `O=C(Nc1cc([N+](=O)[O-])c2[nH]c(=O)c3ccccc3c2c1)C(F)(F)F`, 94.4%; in that of `C[C@]12O[C@H]1[C@H](O)c1c(cc(O)c3c1C(=O)c1cccc(O)c1-3)C2=O`, 100%. Turning to `COc1ccc(CNc2nc3ccccc3c3c(=O)c4ccccc4sc23)cc1OC`, the growth was 98.9%. The value for `NC(=O)c1ccc(Br)o1` was 96.8%. The value for `CSc1ccc2c(c1)N(CCC1CCCCN1C)c1ccccc1S2` (stereo not given) was 86.1%.

Values taken from PubChem BioAssay (NCI).
